# According to patent publication US20140271602, “NUCLEOTIDE-SPECIFIC RECOGNITION SEQUENCES FOR DESIGNER TAL EFFECTORS” (THE BROAD INSTITUTE INC., published 2014):
# Changes are numbered by the printed parent chain.
# Assays:
# Assay in all cases: cell_activity; luciferase reporter
# Conditions in all cases: tags: VP64, 2A-GFP; dsDNA, one strand shown
# [1] = molecular target: T1, TALE2-HN (CACNA1C site 2 activator) (Xanthomonas (engineered), UniProt P14727 SEQ:1-983)
# T1 chain: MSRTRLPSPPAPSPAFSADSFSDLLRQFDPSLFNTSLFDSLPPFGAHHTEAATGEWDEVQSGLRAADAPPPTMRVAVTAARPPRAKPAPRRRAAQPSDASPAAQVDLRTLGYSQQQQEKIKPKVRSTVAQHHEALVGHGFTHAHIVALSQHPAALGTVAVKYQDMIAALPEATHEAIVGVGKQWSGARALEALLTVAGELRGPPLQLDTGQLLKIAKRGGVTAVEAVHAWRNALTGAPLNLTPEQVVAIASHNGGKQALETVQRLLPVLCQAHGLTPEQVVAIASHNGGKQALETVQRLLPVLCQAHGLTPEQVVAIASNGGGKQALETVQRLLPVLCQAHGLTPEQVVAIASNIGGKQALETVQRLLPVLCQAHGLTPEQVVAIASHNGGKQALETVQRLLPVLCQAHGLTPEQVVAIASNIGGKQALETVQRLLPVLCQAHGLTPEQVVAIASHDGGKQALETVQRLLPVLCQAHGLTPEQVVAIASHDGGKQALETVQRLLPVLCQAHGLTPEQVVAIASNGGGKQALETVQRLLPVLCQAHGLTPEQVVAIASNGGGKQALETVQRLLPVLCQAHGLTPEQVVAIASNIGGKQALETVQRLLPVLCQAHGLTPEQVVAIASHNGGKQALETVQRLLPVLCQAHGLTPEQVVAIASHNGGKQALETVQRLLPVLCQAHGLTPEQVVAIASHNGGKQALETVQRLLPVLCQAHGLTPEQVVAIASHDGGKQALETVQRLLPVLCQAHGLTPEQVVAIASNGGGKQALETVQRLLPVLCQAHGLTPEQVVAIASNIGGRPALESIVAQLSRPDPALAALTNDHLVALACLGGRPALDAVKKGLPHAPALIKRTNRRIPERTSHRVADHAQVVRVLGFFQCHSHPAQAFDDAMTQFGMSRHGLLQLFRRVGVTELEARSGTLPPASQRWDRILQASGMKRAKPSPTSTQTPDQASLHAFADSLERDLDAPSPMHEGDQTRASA
# [2] = molecular target: T2, TALE2-NH (CACNA1C site 2 activator) (Xanthomonas (engineered), UniProt P14727 SEQ:1-983)
# T2 chain: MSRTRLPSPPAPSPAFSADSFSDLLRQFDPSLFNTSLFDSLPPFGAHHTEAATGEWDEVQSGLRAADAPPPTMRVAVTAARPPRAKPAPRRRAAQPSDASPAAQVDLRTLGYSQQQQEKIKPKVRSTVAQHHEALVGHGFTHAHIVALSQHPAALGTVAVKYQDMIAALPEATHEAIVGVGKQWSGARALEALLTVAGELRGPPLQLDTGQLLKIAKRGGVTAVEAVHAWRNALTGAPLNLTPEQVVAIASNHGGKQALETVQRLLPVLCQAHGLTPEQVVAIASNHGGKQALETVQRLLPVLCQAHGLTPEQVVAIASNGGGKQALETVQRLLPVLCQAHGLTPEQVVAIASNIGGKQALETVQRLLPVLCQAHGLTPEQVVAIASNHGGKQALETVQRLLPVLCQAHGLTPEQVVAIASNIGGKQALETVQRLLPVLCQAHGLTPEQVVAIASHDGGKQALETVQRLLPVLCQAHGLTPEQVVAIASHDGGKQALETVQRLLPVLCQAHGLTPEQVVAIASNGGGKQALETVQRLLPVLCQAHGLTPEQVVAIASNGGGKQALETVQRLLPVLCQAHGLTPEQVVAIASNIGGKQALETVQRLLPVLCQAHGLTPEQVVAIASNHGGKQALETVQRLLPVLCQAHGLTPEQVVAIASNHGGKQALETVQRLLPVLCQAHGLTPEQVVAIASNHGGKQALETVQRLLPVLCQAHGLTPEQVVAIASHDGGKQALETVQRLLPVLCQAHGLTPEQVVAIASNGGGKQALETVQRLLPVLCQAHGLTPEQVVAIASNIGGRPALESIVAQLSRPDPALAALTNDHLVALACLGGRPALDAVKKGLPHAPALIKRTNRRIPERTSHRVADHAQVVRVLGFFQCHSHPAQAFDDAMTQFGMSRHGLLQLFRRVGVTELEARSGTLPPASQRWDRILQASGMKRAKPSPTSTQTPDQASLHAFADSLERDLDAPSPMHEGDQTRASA
# [3] = molecular target: T3, TALE2-NK (CACNA1C site 2 activator) (Xanthomonas (engineered), UniProt P14727 SEQ:1-983)
# T3 chain: T2 chain with H253K, H287K, H389K, H627K, H661K, H695K
# [4] = molecular target: T4, TALE1-NN (CACNA1C site 1 activator) (Xanthomonas (engineered), UniProt P14727 SEQ:1-983)
# T4 chain: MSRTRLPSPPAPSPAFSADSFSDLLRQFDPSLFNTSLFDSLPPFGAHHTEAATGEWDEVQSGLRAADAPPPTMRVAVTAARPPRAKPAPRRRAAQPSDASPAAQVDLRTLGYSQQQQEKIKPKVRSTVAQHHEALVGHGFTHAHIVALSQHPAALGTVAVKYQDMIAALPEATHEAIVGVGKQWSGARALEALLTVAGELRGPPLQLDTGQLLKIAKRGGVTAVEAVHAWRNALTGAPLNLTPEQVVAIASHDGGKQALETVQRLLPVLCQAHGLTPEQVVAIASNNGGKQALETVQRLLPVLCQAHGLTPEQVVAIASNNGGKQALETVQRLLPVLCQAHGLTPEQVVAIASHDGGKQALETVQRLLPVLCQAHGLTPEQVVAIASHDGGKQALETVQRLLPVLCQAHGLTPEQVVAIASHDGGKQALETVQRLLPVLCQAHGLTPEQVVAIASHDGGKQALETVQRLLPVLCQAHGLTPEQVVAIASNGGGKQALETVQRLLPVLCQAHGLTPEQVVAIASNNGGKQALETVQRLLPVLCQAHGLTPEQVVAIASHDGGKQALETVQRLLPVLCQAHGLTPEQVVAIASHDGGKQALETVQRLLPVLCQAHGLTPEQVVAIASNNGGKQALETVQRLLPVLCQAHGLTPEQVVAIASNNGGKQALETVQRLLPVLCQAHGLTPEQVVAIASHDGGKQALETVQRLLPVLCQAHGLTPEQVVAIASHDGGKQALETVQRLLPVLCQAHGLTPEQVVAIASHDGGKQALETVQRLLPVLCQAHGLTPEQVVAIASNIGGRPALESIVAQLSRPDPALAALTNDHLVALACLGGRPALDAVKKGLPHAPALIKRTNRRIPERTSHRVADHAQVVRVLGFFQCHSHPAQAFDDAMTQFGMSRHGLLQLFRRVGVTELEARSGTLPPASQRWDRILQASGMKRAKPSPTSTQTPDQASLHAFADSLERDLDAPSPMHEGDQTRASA
# [5] = molecular target: T5, TALE1-NK (CACNA1C site 1 activator) (Xanthomonas (engineered), UniProt P14727 SEQ:1-983)
# T5 chain: T4 chain with N287K, N321K, N525K, N627K, N661K
sequence,measurement,setting,value
TAATAGACCTTAGGGCTA,binding signal,[1],13.9 % reduction vs wild-type site
same,binding signal,[2],66.1 % reduction vs wild-type site
same,binding signal,[3],36.3 % reduction vs wild-type site
TCAACCCCTGCCGGCCCA,binding signal,[4],35.4 % reduction vs wild-type site
same,binding signal,[5],40.3 % reduction vs wild-type site
TAATAAACCTTAAAACTA,binding signal,[2],< 10 % of wild-type site activation
